# High-throughput results (PubChem)
# Only some compounds are listed: those with a hit (about 19% of all), similar ones and a draw of the others.
# DT40 TDP1 no CPT – qHTS for Inhibitors of human tyrosyl-DNA phosphodiesterase 1 (TDP1): qHTS in cells in absence of CPT; DT40 Tdp1-/- hTDP1 cells, no CPT, ATP luminescence, 48 h; Potency, µM (doses to about 46.2 µM), inactives show at the highest dose activity change, negative = growth inhibition, usual class: inhibitors; 420,000 tested, 15% active; AID 686978, 2013; also: nearly all actives have a fitted effect of over 55% in size
#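 Luminescent ATP content (CellTiter-Glo) served as the growth readout. Knockout chicken DT40 cells expressing human TDP1 were exposed to compounds without camptothecin for a minimum 48 hr at 37 °C.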
# HT1080 IDH1KD tx – HT-1080 IDH1 knockdown cell toxicity (counter line) | AID 686971 | HT-1080 IDH1 knockdown viability, ATP luminescence, 48 h | 360,000 tested, 2% active | Potency, µM (series often up to 46.1 µM), without a hit: at the highest dose activity, negative = toxicity, usual class: cytotoxic;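 also: 0% = DMSO wells and -100% = cell-free medium wells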
#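 Cytotoxicity counter-line: IDH1KD HT-1080, 48 h, CellTiter-Glo. Curves classed by r2, magnitude and activity.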
# DT40 TDP1 CPT – DT40-hTDP1 cell growth loss with CPT; 420,000 tested, 12% active; chicken DT40 Tdp1-/-;hTDP1 cells + 20 nM CPT, ATP luminescence, 48 h; Potency, µM (series often up to 46.2 µM), inactives show at the top dose activity change, negative = growth inhibition, usual class: inhibitors; also: nearly all actives have a fitted effect of over 55% in size
#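 Chicken DT40 Tdp1-/- cells complemented with human TDP1, 400 cells/well, exposed to compounds plus 20 nM camptothecin for at least 48 h at 37 C; viability read as ATP content by CellTiter-Glo luminescence.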
# KB-3-1 cytotox – kills parental KB-3-1 adenocarcinoma cells; AID 1347075; 400,000 tested, 1.4% active; Potency, µM (top dose mostly 46.1 µM), hits mostly cytotoxic; KB-3-1 viability, CellTiter-Glo ATP luminescence, 72 h; also: nearly all actives have a fitted effect of over 60% in size
#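 KB-3-1 parental drug-naive adenocarcinoma cells in DMEM/10% FBS, incubated 72 h at 37 C with pin-transferred compounds across a concentration series. Viability by CellTiter-Glo luminescence; concentration-response curves fitted after normalization.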
# HT1080NT lethal – kills 2HG-producing HT-1080-NT fibrosarcoma cells | AID 686970 | HT-1080-NT fibrosarcoma viability, CellTiter-Glo ATP luminescence, 48 h | Potency, µM (titrated, usually from 46.1 µM), for inactives: at the top dose activity, negative = less viability, usual class: cytotoxic | 360,000 tested, 1.6% active;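 also: NT is the 2HG producing partner of a matched IDH1 knockdown line; 0% = DMSO-treated cells and -100% = media-only wells without cells; nearly all actives have a fitted effect of over 55% in size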
#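 Fibrosarcoma NT cells, 750 per well in 5% FBS RPMI, were exposed to compound for 48 hours. Viability: CellTiter-Glo luminescence.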
# KB-V1 cytotox – KB-V1 MDR subline cytotoxicity. KB-V1 MDR cells viability, CellTiter-Glo, 72 h. Potency, µM (highest dose often 46.1 µM), usual class: cytotoxic. 400,000 tested, 3.4% active. AID 1347076; also: nearly all actives have a fitted effect of over 60% in size
#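 KB-V1, DMEM (no phenol red) + 10% FBS; cpd pin-transferred, titration series; 72 h, 37 degrees C; CellTiter-Glo, luminescence. Data normalized, curve-fit.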
# Active calls of the source: *; i = inactive; ? = inconclusive; . = not tested or not shown; ! = a repeat was not active. Calls follow the shape of the dose curve; as a rule, active = well fitted curve in the direction sought with a large enough effect; inconclusive = small, poorly fitted or top-dose-only effect, or another doubt; inactive = no such curve, though single readings can be large; an effect the other way counts as inactive or inconclusive. Unless noted, % is scaled to controls: 0 for no effect and ±100 for the full control effect; potency is read from the fitted curve at half-maximal effect.
SMILES,DT40 TDP1 no CPT,HT1080 IDH1KD tx,DT40 TDP1 CPT,KB-3-1 cytotox,HT1080NT lethal,KB-V1 cytotox
O=C(O)[C@@H]1C[C@H]2C[C@@H](CP(=O)(O)O)CC[C@H]2CN1,-11.7%,.,11.7%,.,.,.
CC(C)[N+](C)(CCC(C(N)=O)(c1ccccc1)c1ccccc1)C(C)C,9.2µM*!,2.6%,7.31µM*!,i,18.2%,i
CC[n+]1c(-c2ccccc2)c2cc(N)ccc2c2ccc(N)cc21,0.146µM*,16.4µM*,0.164µM*,?,?,?
Cc1ccc2nc(-c3ccc(CN4CCC(n5c(=O)[nH]c6ccccc65)CC4)cc3)c(-c3ccccc3)nc2c1,11.6µM*,?,8.2µM*,?,?,?
Clc1ccc(COC(Cn2ccnc2)c2ccc(Cl)cc2Cl)c(Cl)c1 (stereo not given),14.6µM*,?,18.4µM*!,i,23.1µM*,?
CCOCCC(=O)Nc1ccc2c(c1)c(=O)n(C)n2Cc1cccc(C(F)(F)F)c1,-19.8%,13.7%,-18.4%,i,?,i
CCOc1ccc(-c2nc(CSCC(=O)NCCc3ccc(OCC)c(OCC)c3)c(C)o2)cc1,16.4µM*,.,14.6µM*,i,.,?
O=CC1=C(N2CCOCC2)/C(=C\c2ccccc2)CC1,?,-15.4%,?,i,-15.0%,i
CC1=NNC(=O)C1Br (stereo not given),?,-21.5%,?,i,-0.2%,i
C[C@@H]1C(=O)O[C@H]2[C@H](O)[C@]34[C@@H]5OC(=O)[C@]3(OC3OC(=O)[C@H](O)C34[C@H](C(C)(C)C)[C@@H]5O)[C@@]12O (stereo not given in full),-9.5%,2.6%,-6.0%,i,?,i
COc1cc2c(cc1OC)[C@H]1C(=O)c3ccc4c(c3O[C@H]1CO2)C[C@@H](C(C)(C)O)O4,11.6µM*,-1.8%,14.6µM*,i,-4.3%,i
Cc1nc2ccccc2c(=O)n1-c1ccc(-c2ccccc2)cc1,?,-2.6%,?,i,-0.5%,?
CC(=O)NC(Cc1ccc(N(CCCl)CCCl)cc1)C(=O)NCC(=O)NCC(=O)O (stereo not given),10.3µM*,7.4%,6.51µM*,i,0.0%,i
CC(C)Oc1ccc(CCN)cc1Cl,5.8µM*,?,5.17µM*,i,0.7%,i
O=c1[nH]c2ccccc2n1C1CCN(Cc2ccc(-c3nc4ccccc4nc3-c3ccccc3)cc2)CC1,14.6µM*,?,11.6µM*,?,?,23.1µM*
COC(=O)C1=C(c2ccc(OC)c(OC)c2)C[C@@H]2CC[C@H]1N2C(=O)NCC1CC1,-4.1%,1.4%,-7.2%,i,3.9%,i
O=[N+]([O-])c1ccccc1-c1cc(-c2ccccc2)cc(-c2ccccc2)[n+]1Cc1ccccc1Cl,0.731µM*,10.3µM*,0.651µM*,9.2µM*,7.31µM*,i
O=[N+]([O-])c1cc(S(=O)(=O)/N=C(/c2ccccc2)N2CCOCC2)ccc1Cl,?,-8.6%,?,i,-5.4%,i
CCc1ccc(-n2c(=O)c3sc4ccccc4c3n(CC(=O)NC3CCCC3)c2=O)cc1,?,.,?,i,.,i
COC(=O)C1=C(c2ccc(OC)c(OC)c2)C[C@@H]2CC[C@H]1N2C(=O)NCCc1ccccc1,?,15.1%,-26.6%,i,16.8%,i
CCCOP(=O)(c1ccccc1)c1ccccc1,?,?,20.6µM*,i,?,i
COc1cc(C2c3cc4c(cc3C(O)C3COC(=O)C23)OCO4)cc(OC)c1O (stereo not given),0.206µM*,.,0.259µM*,.,.,.
O=c1cccc2n1C[C@H]1C[C@@H]2CN2CCCC[C@@H]12,-8.8%,-0.9%,1.4%,i,2.3%,i
COC(=O)C1=C(c2ccc(-c3ccccc3)c(F)c2)C[C@@H]2CC[C@H]1N2C(=O)NCCOc1ccc(OC)cc1,14.6µM*,-14.3%,14.6µM*,?,0.0%,?
COC(=O)C1=C(c2cc3ccccc3o2)C[C@@H]2CC[C@H]1N2C(=O)N1CCCC1,16.4µM*,0.3%,?,?,3.7%,i
SMILES,DT40 TDP1 no CPT,HT1080 IDH1KD tx,DT40 TDP1 CPT,KB-3-1 cytotox,HT1080NT lethal,KB-V1 cytotox
CC(C)(N)Cc1ccc(Cl)cc1,-27.5%,.,?,.,.,.
O=C(c1ccc(CNS(=O)(=O)c2ccc(Br)cc2)cc1)N1CCC2(CC1)OCCO2,9.2µM*,-0.8%,?,i,0.4%,i
COc1ccc(CCN)cc1O,-20.5%,-0.3%,-24.9%,i,15.0%,i
CC1(C)S[C@H]2[C@@H](N)C(=O)N2[C@H]1C(=O)O,-14.2%,.,-0.2%,.,.,.
COc1ccc2c(c1OC)C(=O)O[C@@H]2[C@H]1c2cc3c(cc2CCN1C)OCO3,-4.7%,15.2%,-25.2%,i,?,?
COc1ccc(-n2c(-c3ccc(C)cc3)nc3ccccc3c2=O)cc1,14.6µM*,-1.0%,14.6µM*,i,-0.1%,i
O=C(COc1ccc(Cl)cc1)NCCc1cnc[nH]1,14.7%,2.7%,-10.0%,i,-0.3%,i
N/C(=N\[N+](=O)[O-])NCCCC(NC(=O)CNC(=O)c1ccccc1)C(=O)O (stereo not given),0.0%,8.2%,1.7%,i,6.8%,i
CC(=O)[C@@]1(O)CC[C@H]2[C@@H]3C[C@H](C)C4=CC(=O)CC[C@]4(C)[C@H]3CC[C@@]21C,29.1µM*,-2.9%,?,i,2.0%,?
COc1cccc(NC2=NCCCS2)c1,20.8%,-0.5%,12.1%,i,1.3%,i
Cc1ccsc1C(=O)C1CCCN(Cc2cc3ccccc3o2)C1 (stereo not given),?,-0.8%,?,i,-2.4%,i
C[C@]12CC[C@@H](O)CC1=CCC1C2CC[C@@]2(C)C1CC[C@@H]2O (stereo not given in full),-1.2%,8.8%,-7.7%,i,-1.2%,i
N[C@@H](CCP(=O)(O)O)C(=O)O,0.9%,.,1.6%,.,.,.
COc1ccc(-n2c(CNCCc3ccc(C)cc3)nc3ccccc3c2=O)cc1,?,-14.4%,?,i,-11.6%,?
